Reference: PubChem BioAssay (Tox21)
Values joined by “and” are separate entries in the source; they are usually repeats but may differ in a detail not shown here. Equal entries are not always repeated. Inconclusive results are not listed. Active and inactive are the calls of the source. Unless noted, calls come from the whole dose curve.

Assays:
[1] = Nuclear factor erythroid 2-related factor 2/antioxidant responsive element (Nrf2/ARE) small molecule agonists: luciferase reporter gene qHTS assay in human keratinocytes (AID 1919969); note: nearly all actives have a fitted effect of over 35% in size; note: potency is the fitted concentration of half-maximal effect
[2] = biological target: KiSS-1 receptor (Homo sapiens) (UniProt Q969F8); assay: Human kisspeptin (KISS1R) small molecule agonists, calcium flux assay in KISS1R-HEK293 cells (AID 1920064; active = well fitted activation curve with a large enough effect in the repeat runs; note: potency is the fitted concentration of half-maximal effect)
Sequence of KiSS-1 receptor (Homo sapiens) (Q969F8 whole entry, looked up): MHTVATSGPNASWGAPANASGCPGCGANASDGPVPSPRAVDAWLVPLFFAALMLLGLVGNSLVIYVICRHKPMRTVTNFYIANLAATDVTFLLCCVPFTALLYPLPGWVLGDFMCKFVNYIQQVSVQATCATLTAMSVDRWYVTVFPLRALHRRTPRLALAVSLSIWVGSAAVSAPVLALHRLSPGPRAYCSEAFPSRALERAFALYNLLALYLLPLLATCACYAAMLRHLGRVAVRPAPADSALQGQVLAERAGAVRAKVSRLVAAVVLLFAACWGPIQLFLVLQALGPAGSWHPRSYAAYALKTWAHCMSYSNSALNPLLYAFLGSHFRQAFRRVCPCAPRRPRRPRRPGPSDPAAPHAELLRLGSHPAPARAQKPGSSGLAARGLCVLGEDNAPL
Summary of the method: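 Agonist activity is monitored as intracellular calcium rise in engineered HEK293 cells carrying human KISS1R. Cells are dye-loaded for 1 h at 37 C before compound addition, and fluorescence is recorded for 3 min.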

[3] = G protein-coupled receptor (GPCR) small molecule agonists, calcium flux assay: HEK293 wild type cell line counter screen (AID 1920065)
Summary of the method: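 Seed cells, incubate 18 h (37 C, 5% CO2); add calcium dye, 1 h at 37 C; pin-transfer compounds, ATP control or DMSO; read fluorescence 480/540 nm each second for 3 min.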

[4] = p53 small molecule agonists, cell-based qHTS assay with human liver microsomes (AID 1963577);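 note: p53 response element beta-lactamase reporter cells with liver microsomes plus NADPH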
Summary of the method: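 With metabolic activation: human liver microsomes (0.5 mg/mL final) plus NADPH (0.5 mg/mL final) added alongside compounds to p53RE-bla cells; 16 h 37 C exposure; beta-lactamase read by LiveBLAzer fluorescence.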

[5] = p53 small molecule agonists, cell-based qHTS assay with rat liver microsomes (AID 1963578)
Summary of the method: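 Metabolic activation by rat liver microsomes and NADPH, each 0.5 mg/mL final, added right after compounds to p53RE-bla reporter cells (4,000/well, plated 5 h earlier). 16 h at 37 C, then LiveBLAzer substrate for 2 h at room temperature in the dark; fluorescence read-out.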

[6] = p53 small molecule agonists, cell-based qHTS assay with human liver microsomes: qHTS cell viability counter screen (AID 1963579); note: nearly all actives have a fitted effect of over 45% in size; note: potency is the fitted concentration of half-maximal effect
Summary of the method: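 Metabolic activation used human liver microsomes and NADPH, both 0.5 mg/mL final, over 16 hours at 37 C on p53RE-bla cells (4,000/well). Cytotoxicity measured by CellTiter-Glo luminescence, 30 min at room temperature.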

[7] = p53 small molecule agonists, cell-based qHTS assay: qHTS cell viability counter screen (AID 1963581); note: nearly all actives have a fitted effect of over 45% in size; note: potency is the fitted concentration of half-maximal effect
Summary of the method: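 Viability was counter-screened in parallel with the p53 agonist reporter by measuring intracellular ATP luminescence in the same HCT-116 p53RE-bla wells after 16 h compound treatment at 37 C.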

[8] = biological target: 5-hydroxytryptamine receptor 2A (Homo sapiens) (UniProt P28223); assay: 5-hydroxytryptamine receptor 2A (HTR2A) small molecule antagonists, cell-based qHTS assay (AID 1963586); note: nearly all actives have a fitted effect of over 45% in size
Sequence of 5-hydroxytryptamine receptor 2A (Homo sapiens) (P28223 whole entry, looked up): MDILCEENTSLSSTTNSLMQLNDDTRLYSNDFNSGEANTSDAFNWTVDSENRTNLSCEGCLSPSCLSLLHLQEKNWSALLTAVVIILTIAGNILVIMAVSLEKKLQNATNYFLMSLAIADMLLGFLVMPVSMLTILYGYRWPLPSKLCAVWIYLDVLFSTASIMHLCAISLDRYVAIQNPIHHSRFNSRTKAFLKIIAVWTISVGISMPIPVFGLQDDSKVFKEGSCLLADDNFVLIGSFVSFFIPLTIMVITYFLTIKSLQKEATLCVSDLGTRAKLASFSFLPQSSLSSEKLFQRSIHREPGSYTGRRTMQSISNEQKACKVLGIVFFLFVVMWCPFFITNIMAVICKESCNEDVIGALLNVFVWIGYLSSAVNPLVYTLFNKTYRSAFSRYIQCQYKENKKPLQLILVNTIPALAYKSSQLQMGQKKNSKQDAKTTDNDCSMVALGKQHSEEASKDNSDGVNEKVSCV
Summary of the method: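 CHO cells stably expressing human HTR2A were plated for 18 h at 37 C, then loaded with calcium dye for 1 h. Compounds were preincubated 5 min at room temperature before DOI (4 nM solution) was added. Kinetic fluorescence was read for 3 min.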

[9] = biological target: Muscarinic acetylcholine receptor M1 (Homo sapiens) (UniProt P11229); assay: Cholinergic receptor muscarinic 1 (CHRM1) small molecule antagonists, cell-based qHTS assay (AID 1963588); note: nearly all actives have a fitted effect of over 40% in size; note: potency is the fitted concentration of half-maximal effect
Sequence of Muscarinic acetylcholine receptor M1 (Homo sapiens) (P11229 whole entry, looked up): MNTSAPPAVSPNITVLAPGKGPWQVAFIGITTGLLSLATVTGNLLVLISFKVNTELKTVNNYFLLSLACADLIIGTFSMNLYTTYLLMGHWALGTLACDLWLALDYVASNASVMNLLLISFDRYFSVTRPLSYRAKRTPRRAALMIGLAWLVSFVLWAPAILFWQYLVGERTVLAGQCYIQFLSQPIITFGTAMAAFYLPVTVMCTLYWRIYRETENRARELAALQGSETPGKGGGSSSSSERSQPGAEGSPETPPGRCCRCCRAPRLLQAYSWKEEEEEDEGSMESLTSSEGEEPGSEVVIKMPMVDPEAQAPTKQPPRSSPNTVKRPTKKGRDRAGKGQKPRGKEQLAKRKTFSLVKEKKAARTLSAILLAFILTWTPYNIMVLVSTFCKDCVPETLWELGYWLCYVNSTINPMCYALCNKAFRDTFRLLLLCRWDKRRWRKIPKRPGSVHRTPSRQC
Summary of the method: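 Compounds were tested at 15 concentrations in three independent runs. Dye-loaded CHRM1-CHO cells were exposed 5 min at room temperature before stimulation by acetylcholine added at 50nM. Intracellular calcium was read kinetically on FDSS for 3 min.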

[10] = biological target: D(2) dopamine receptor (Homo sapiens) (UniProt P14416); assay: Dopamine D2 receptor (DRD2) small molecule agonists, cell-based qHTS assay (AID 1963594); note: nearly all actives have a fitted effect of over 35% in size
Sequence of D(2) dopamine receptor (Homo sapiens) (P14416 whole entry, looked up): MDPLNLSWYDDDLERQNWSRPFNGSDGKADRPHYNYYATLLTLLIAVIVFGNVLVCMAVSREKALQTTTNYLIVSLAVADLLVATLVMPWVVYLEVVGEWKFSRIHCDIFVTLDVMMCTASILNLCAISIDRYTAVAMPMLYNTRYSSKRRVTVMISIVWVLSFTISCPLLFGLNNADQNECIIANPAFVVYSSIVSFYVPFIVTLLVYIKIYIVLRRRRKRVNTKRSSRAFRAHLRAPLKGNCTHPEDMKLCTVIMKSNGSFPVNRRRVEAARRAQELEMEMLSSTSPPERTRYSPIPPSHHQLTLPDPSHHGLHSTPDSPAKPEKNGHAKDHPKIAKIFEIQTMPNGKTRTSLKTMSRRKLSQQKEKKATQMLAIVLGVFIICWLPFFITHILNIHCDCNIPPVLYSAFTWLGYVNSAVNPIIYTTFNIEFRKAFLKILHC
Summary of the method: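 cAMP accumulation in DRD2-HEK293 cells measured by HTRF after 1 h detection; compounds added 10 min before NKH477 (200nM […]) forskolin-analogue stimulation, 30 min at room temperature, with Ro20-1724 present at 0.1 mM final.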

[11] = biological target: 5-hydroxytryptamine receptor 2A (Homo sapiens) (UniProt P28223); assay: 5-hydroxytryptamine receptor 2A (HTR2A) small molecule agonists, cell-based qHTS assay (AID 1963587); note: nearly all actives have a fitted effect of over 30% in size; note: potency is the fitted concentration of half-maximal effect
Summary of the method: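 Kinetic calcium-flux fluorescence (2 min, 1 sec intervals) after compound addition in agonist mode. HTR2A-CHO cells were cultured 18 h, then dye-loaded 1 h at 37 C.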

[12] = biological target: D(2) dopamine receptor (Homo sapiens) (UniProt P14416); assay: Dopamine D2 receptor (DRD2) small molecule antagonists, cell-based qHTS assay (AID 1963595; active = well fitted inhibition curve with a large enough effect in the signal ratio in the repeat runs, with a control signal flat; the % refers to the signal ratio; note: potency is the fitted concentration of half-maximal effect)
Summary of the method: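 Antagonist mode in DRD2-HEK293 cells: after compound addition with 0.1 mM Ro20-1724, cells received quinpirole (12 nM) and NKH477 (200 nM) for 30 min at room temperature; HTRF cAMP read after 1 h detection.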

[13] = biological target: Gonadotropin-releasing hormone receptor (Homo sapiens) (UniProt P30968); assay: Human gonadotropin-releasing hormone receptor (GnRHR) small molecule agonists, calcium flux assay in GnRHR-HEK293 cells (AID 1920063); note: nearly all actives have a fitted effect of over 35% in size; note: potency is the fitted concentration of half-maximal effect
Sequence of Gonadotropin-releasing hormone receptor (Homo sapiens) (P30968 whole entry, looked up): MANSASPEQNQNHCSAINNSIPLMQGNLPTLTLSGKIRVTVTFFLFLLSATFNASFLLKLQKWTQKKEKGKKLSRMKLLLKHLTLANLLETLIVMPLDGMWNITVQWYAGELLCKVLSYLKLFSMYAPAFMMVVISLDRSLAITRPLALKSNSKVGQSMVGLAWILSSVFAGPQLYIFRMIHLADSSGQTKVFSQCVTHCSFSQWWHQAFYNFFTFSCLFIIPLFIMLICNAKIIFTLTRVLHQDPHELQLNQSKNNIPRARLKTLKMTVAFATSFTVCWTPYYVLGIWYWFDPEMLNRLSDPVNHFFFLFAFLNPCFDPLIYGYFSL
Summary of the method: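 Agonist activity was measured as intracellular calcium flux in HEK293 cells engineered to stably express human GnRHR. After dye loading for 1 hour at 37 C, compounds in DMSO were added and fluorescence was followed for 3 minutes.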

[14] = p53 small molecule agonists, cell-based qHTS assay with rat liver microsomes: qHTS cell viability counter screen (AID 1963580); note: nearly all actives have a fitted effect of over 45% in size; note: potency is the fitted concentration of half-maximal effect
Summary of the method: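 Cytotoxicity counter screen: intracellular ATP read by CellTiter-Glo luminescence in the p53 reporter wells. HCT-116 p53RE-bla cells were treated for 16 h at 37 C alongside rat liver microsomes and NADPH, each 0.5 mg/mL final.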

[15] = biological target: Muscarinic acetylcholine receptor M1 (Homo sapiens) (UniProt P11229); assay: Cholinergic receptor muscarinic 1 (CHRM1) small molecule agonists, cell-based qHTS assay (AID 1963589); note: nearly all actives have a fitted effect of over 35% in size; note: potency is the fitted concentration of half-maximal effect
Summary of the method: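 Cells were plated and incubated 18 h at 37 C/5% CO2, loaded with calcium dye for 1 h at 37 C, then treated with compounds in DMSO. Fluorescence was recorded kinetically at 1 sec intervals.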

[16] = p53 small molecule agonists, cell-based qHTS assay (AID 1963582; active = well fitted activation curve with a large enough effect in the signal ratio in the repeat runs, not every such curve was filed as active; the % refers to the signal ratio)
Summary of the method: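 Cells carrying a p53-responsive bla reporter are treated with test compounds for 16 h at 37 C; beta-lactamase activity is then detected with LiveBLAzer B/G FRET substrate after 2 h at room temperature.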

[17] = biological target: Beta-2 adrenergic receptor (Homo sapiens) (UniProt P07550); assay: Adrenergic beta2 receptor (ADRB2) small molecule antagonists, cell-based qHTS assay (AID 1963592); note: series mostly up to about 92 µM; nearly all actives have a fitted effect of over 50% in size
Sequence of Beta-2 adrenergic receptor (Homo sapiens) (P07550 whole entry, looked up): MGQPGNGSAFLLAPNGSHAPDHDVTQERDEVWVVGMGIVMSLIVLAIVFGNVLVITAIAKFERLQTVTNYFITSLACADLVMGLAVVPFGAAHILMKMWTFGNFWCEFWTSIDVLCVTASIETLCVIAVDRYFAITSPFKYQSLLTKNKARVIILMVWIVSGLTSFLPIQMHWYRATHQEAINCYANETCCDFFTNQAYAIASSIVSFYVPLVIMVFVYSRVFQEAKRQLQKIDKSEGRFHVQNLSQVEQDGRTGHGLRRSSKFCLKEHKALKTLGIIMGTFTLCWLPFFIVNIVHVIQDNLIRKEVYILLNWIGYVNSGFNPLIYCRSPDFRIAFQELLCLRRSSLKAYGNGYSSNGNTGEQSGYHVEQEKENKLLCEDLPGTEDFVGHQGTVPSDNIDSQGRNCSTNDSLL
Summary of the method: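 Assay format: CHO-ADRB2 cells, 18-20hr seeding at 37C/5% CO2, then compound plus 1nM isoproterenol agonist mix for 0.5hr RT. Homogeneous time-resolved fluorescence cAMP detection after 1hr, expressed as 665/615 nm ratio.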

[18] = cAMP Responsive Elements (CRE) small molecule antagonists, cell-based qHTS assay (AID 1963591; active = well fitted inhibition curve with a large enough effect in the signal ratio in the repeat runs, not every such curve was filed as active; the % refers to the signal ratio)
Summary of the method: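 Cells (CRE-bla HEK 293T, DMEM with 10% dialyzed FBS and 25 mM HEPES) are seeded and incubated 18 h. Compounds are added with NKH477 agonist at 0.25 uM final for 3 h, then FRET substrate for 2 h.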

[19] = cAMP Responsive Elements (CRE) small molecule agonists, cell-based qHTS assay (AID 1963590)
Summary of the method: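 Cells carrying a CRE-driven beta-lactamase reporter (HEK 293T) are seeded, incubated overnight (18 h), and treated with test compounds for 3 h at 37 C; reporter activity is then detected with a FRET substrate after 2 h at room temperature.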

[20] = biological target: Beta-2 adrenergic receptor (Homo sapiens) (UniProt P07550); assay: Adrenergic beta2 receptor (ADRB2) small molecule agonists, cell-based qHTS assay (AID 1963593);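 note: CHO cells stably overexpressing human ADRB2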
Summary of the method: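 CHO cells stably over-expressing ADRB2 were plated overnight at 37C, then dosed with compounds plus a stimulation mix containing 100uM IBMX and 25uM Ro-20-1724 for 0.5hr at room temperature. cAMP was measured by HTRF competition, 1hr.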

Measured: Potency

CCCCC(O)(Cn1cncn1)c1ccc(Cl)cc1Cl (configuration not stated)
inactive: [1] | [2] | [3] | [4] | [5] | [6] | [7] | [8] | [9] | [10]

[Cl][Hg][c]1ccccc1
inactive: [2] | [3] | [4] | [5] | [8] | [9]
active: [1] 0.969 µM | [6] 4.58 µM | [7] 2.89 µM | [11] 49 µM | [12] 13.7 µM

CCN(CC)C(=S)[S-].CCN(CC)C(=S)[S-].[Zn+2]
active: [1] 2.41 µM | [13] 9.69 µM | [2] 19.3 µM | [6] 3.21 µM | [14] 1.61 µM | [7] 4.54 µM | [11] 19.3 µM | [15] 13.7 µM
inactive: [8] | [9] | [12]

Nc1ccccc1C(=O)OC/C=C/c1ccccc1
inactive: [1] | [13] | [2] | [5] | [14] | [16] | [8] | [11] | [9] | [15] | [17] | [10]

O=[N+]([O-])c1ccc(Oc2ccc(C(F)(F)F)cc2[N+](=O)[O-])cc1
inactive: [13] | [2] | [5] | [6] | [14] | [7] | [8] | [11] | [15] | [18] | [10] | [12]
active: [1] 48.6 µM

OC(c1ccc(Cl)cc1)(c1ccc(Cl)cc1)c1cccnc1
active: [9] 16.8 µM
inactive: [1] | [2] | [3] | [4] | [5] | [6] | [16] | [11] | [15] | [19] | [18] | [17] | [10] | [12]

O=C(c1ccccc1)C(Cl)Cl
inactive: [2] | [3] | [4] | [5] | [6] | [7] | [8] | [11] | [9] | [15] | [19] | [17] | [10] | [12]
active: [1] 27.3 µM

CCOP(=S)(NC(C)C)Oc1ccccc1C(=O)OC(C)C (configuration not stated)
inactive: [1] | [13] | [3] | [6] | [14] | [7] | [8] | [11] | [9] | [15] | [17] | [10] | [12]

CCCCOCN(C(=O)CCl)c1c(CC)cccc1CC
inactive: [13] | [2] | [4] | [6] | [14] | [7] | [8] | [11] | [9] | [15] | [17] | [10]
active: [1] 24.3 µM

O=C1C=CC(=O)c2ccccc21
inactive: [2] | [3] | [4] | [5] | [7] | [16] | [8] | [9] | [15] | [17] | [10]
active: [1] 6.11 µM | [14] 20.4 µM | [11] 21.9 µM

COC(=O)COc1ccc(Cl)cc1Cl
inactive: [1] | [2] | [3] | [4] | [5] | [6] | [14] | [7] | [16] | [8] | [11] | [9] | [15] | [17] | [10] | [12]

CC(C)=CC1C(C(=O)OCc2coc(Cc3ccccc3)c2)C1(C)C (configuration not stated)
active: [1] 61.2 µM and 61.1 µM
inactive: [13] | [2] | [3] | [14] | [7] | [8] | [11] | [9] | [15] | [19] | [18] | [17] | [10] | [12]

CN1CCc2cc3c(cc2C1O)OCO3 (configuration not stated)
inactive: [13] | [3] | [6] | [14] | [7] | [8] | [11] | [15] | [17] | [10] | [12]
active: [1] 54.8 µM

N#CCc1ccc(Cl)cc1
inactive: [1] | [13] | [2] | [4] | [5] | [6] | [7] | [16] | [8] | [11] | [9] | [15] | [19] | [18] | [17] | [10] | [12]

CCOP(=O)(OCC)Oc1nc(Cl)c(Cl)cc1Cl
inactive: [1] | [13] | [3] | [6] | [14] | [7] | [8] | [11] | [9] | [15] | [10]

CCCCNC(=O)OCC#CI
active: [1] 24.2 µM and 24.3 µM | [12] 68.6 µM
inactive: [2] | [3] | [4] | [5] | [6] | [14] | [7] | [8] | [9] | [15] | [17] | [20] | [10]

N#CSCc1ccccc1
active: [1] 68.9 µM
inactive: [13] | [3] | [4] | [5] | [6] | [7] | [8] | [11] | [15] | [19] | [17] | [20] | [10] | [12]

O=C(N[C@@H]1N=C(c2ccccc2F)c2cccc3c2N(CC3)C1=O)c1cc2ccccc2[nH]1
inactive: [1] | [5] | [14] | [7] | [9] | [15] | [19] | [18] | [17] | [20] | [10]
active: [13] 4.25 µM | [2] 15.1 µM | [11] 13.4 µM
